# Measurements published in PubChem BioAssay AID837 (The Scripps Research Institute Molecular Screening Center, 2007).
# Active and inactive are the calls of the source.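 Rule for the calls: active = relative FRET score above 0.01, or acceptor fluorescence over 30% below the sample-well median; inactive = the rest.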
# Target: Protein Rev (Human immunodeficiency virus type 1 group M subtype B (isolate WMJ22)) (UniProt P05866)
# Assay: HIV-1 Rev-RRE binding inhibitors, retest, confirmation, biochemical, FRET, acceptor and relative FRET calls (AID 837);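 note: relative FRET combines rise in Cy5 acceptor with fall in fluorescein donor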
# Settings: Fl-Rev peptide / Cy5-RRE RNA FRET, 1536-well; at 8 µM
# Sequence of Protein Rev (Human immunodeficiency virus type 1 group M subtype B (isolate WMJ22)) (P05866 whole entry, looked up): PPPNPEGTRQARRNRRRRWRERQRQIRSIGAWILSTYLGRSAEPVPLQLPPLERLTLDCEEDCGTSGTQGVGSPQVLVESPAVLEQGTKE
row,Structure (SMILES),outcome
1,O=c1cc(-c2ccco2)oc2c1ccc1ccccc12,inactive
2,COc1ccc2c3c(cccc13)NN=C2C,inactive
3,COC(=O)c1scc(C)c1N/N=C(\C)c1ccc(F)cc1F,inactive
4,CN1CCN(Cc2cccc(Oc3ccc(Cl)cc3)c2)CC1,inactive
5,CCCCN1CCc2c1nc1ccc(Br)cc1c2N,inactive
6,N=c1c2c(n(Cc3ccc(F)cc3)c3c1CCC3)CCC2,inactive
7,CCOC(=O)[C@@H]1CCNC[C@@H]1c1ccccc1,inactive
8,CCCN(N=Nc1cccc([N+](=O)[O-])c1)c1cccc([N+](=O)[O-])c1,inactive
9,CCc1nnc(NC(=O)c2ccc3c(c2)C(=O)N(C(C)(C)C)C3=O)s1,inactive
10,c1ccc(COc2ccc(OCCCN3CCCCC3)cc2)cc1,inactive
11,CCCCOC(=O)Cn1c(=N)n(CCC)c2ccccc21,inactive
12,CCCN1C2=NCCN2c2cc(C)c(C)cc21,inactive
13,CCN(CC)CCNC1=NCCn2c1cc1cc(OC)ccc12,active
14,NCCCC(=O)N1c2ccccc2Sc2ccccc21,active
15,CCOc1ccc2nc3ccc4[nH]onc4c3c2c1,inactive
16,COc1ccc(CN(C)C2CCCCC2)c(C)c1C,inactive
17,Cc1cccc(NC2=NC3(CCCCC3)N=C(N)N2)c1C,inactive
18,c1coc(CNc2c3c(nc4ccccc24)CCC3)c1,inactive
19,Cc1cc(C)cc(NC2=NC3(CCCCC3)N=C(N)N2)c1,inactive
20,O=C(Cn1cnc2ccccc2c1=O)N1CCOCC1,inactive

row,Structure (SMILES),outcome
1,COC(CNc1cc(=O)oc2ccccc12)OC,inactive
2,COc1ccc(CCn2c(=N)c(C(=O)NCc3ccco3)cc3c(=O)n4cccc(C)c4nc32)cc1,inactive
3,CC1CC(c2ccccc2)n2nc(NC(=O)c3cccs3)nc2N1 (stereo not given),inactive
4,CC(C(=O)O)N1C(=O)/C(=C/C=C/c2ccco2)SC1=S (stereo not given),inactive; quenches the donor
5,CCN(CC)CCn1c(=N)n(CCOc2ccccc2)c2ccccc21,inactive
6,CCCn1c(=N)c(C(=O)NCc2ccc3c(c2)OCO3)cc2c(=O)n3cccc(C)c3nc21,inactive
7,CCOc1cc(-c2ccc(N)c(OCC)c2)ccc1N,active; fluoresces like the donor
8,CN1CCc2c(sc3c2C(=O)NC(c2cn(Cc4ccccc4)c4ccccc24)N3)C1 (stereo not given),inactive
9,O=C(O)c1ccc2c(c1)[C@@H]1C=CC[C@@H]1[C@H](c1ccccn1)N2,inactive; quenches the donor
10,COc1cccc(OC)c1-c1nn2c(-c3cc(-c4ccccc4)n[nH]3)nnc2s1,active
11,COc1ccc(Nc2nc(N)nc(CN(C)C3CCCCC3)n2)cc1,active
12,C=CCn1c(=O)c(C(=O)NCCNCC)c(O)c2ccccc21,inactive
13,N=c1n(CCO)c2ccccc2n1Cc1ccccc1Cl,inactive
14,CC(C)c1ccc(CNCc2ccccc2)cc1,inactive
15,CCc1ccc2nc3nc(C)cc(C)c3c(N)c2c1,active
16,C=CCn1cc(-c2ccccc2)cc(C#N)c1=O,inactive
17,CCOc1ccc(C(O)Cn2c(=N)n(CCN3CCCCC3)c3ccccc32)cc1 (stereo not given),inactive
18,CCOC(=O)c1c(C)n(C)c2ccc(O)c(CN(C)C)c12,active
19,COc1cccc(Nc2nc(N)nc(-c3oc4ccccc4c3C)n2)c1,active
20,Cc1occc1C(=O)Nc1sc2c(c1C(N)=O)CCC(C(C)(C)C)C2 (stereo not given),inactive
